The values that follow come from the supplement of paper PMC10681739.

The target of this test is T1, ETS1 (UniProt P14921).
T1 sequence: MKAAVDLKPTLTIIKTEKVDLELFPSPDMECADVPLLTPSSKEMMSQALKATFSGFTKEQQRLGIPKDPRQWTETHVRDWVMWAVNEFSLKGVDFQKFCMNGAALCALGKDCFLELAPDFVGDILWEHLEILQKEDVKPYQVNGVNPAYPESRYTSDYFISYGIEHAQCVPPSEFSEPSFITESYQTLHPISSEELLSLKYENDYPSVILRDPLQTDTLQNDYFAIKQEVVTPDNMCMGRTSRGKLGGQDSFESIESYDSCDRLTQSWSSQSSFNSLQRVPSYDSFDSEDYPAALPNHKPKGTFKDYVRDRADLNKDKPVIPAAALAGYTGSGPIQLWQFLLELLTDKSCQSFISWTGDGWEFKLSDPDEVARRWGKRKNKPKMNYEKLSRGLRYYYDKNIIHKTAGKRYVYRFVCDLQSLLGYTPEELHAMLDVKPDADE
Nature of the test: ETS1 binding intensity (PBM fluorescence), ETS1 alone (arbitrary fluorescence units); higher = stronger binding. To be noted: ETS1 concentration 1 nM; RUNX1 concentration 0 nM.
TGGCTTTGCAGAAGGAAGCTGTGGTTTCTGGTCTTC returned an ETS1 binding intensity of 620.
For the sequence CAGGGTGTCGGCTTCCGGCGGTTGCCCACTTTCGGC, the ETS1 binding intensity stood at 1100.
In the case of ATGGTGTAGAGAGGATGTGGGCTTTAAGGTCAGAGA it was 1140.
With GGCCCAGGAAAGAGGCAGGGGTGCGGTTTCCCTCCG the figure was 394.
With CAGGTGTTCAGGAAACAAAACCACAGACTTTTTCAC the figure was 562; with ATGGGGAACGGGAAATACGGCGGGAACCACAATCGC, 734.
For CGAAGCCAGGAAATAAGGATAAACCACAGAAAGAAA, the ETS1 binding intensity worked out at 1060.
ACGTCTGTTTCCTGTGATTGAAACCGCAAGAAGAAG gave an ETS1 binding intensity of 783.
For GCCTCCTCAGGAAATTGCCCAAAATAGCCACATGTC, the ETS1 binding intensity is 735.
In the case of TAAATGTTTCCTAAAAGCTCTTTCATAAACCACAGT it was 390.
As for AACAAAGAGAGAGGAAGTGGGTTGGGCGGGGGGGGT, the ETS1 binding intensity came out at 1880.
With CTTATCTTCTTCCTGTGAGCTGTGTGTGGGTGGCTC the figure was 489; with GACCACTTCCTTTCTGTGTTTTGTGGTTTCACAACT, 555.
With GGTCCGGAAACGATTCTGGACCTGCGGGTATATCCA the figure was 1050.
In the case of GATCCCCCTCCTCCATCCTGTGGCTTCGGGTTGCCG it was 482.
Take GGAGAGTTGACTTCCGGCGGCTTGTGGGAGTGCTGG: the ETS1 binding intensity worked out at 2740.
In the case of GCTTCTTCCGGCCGGGCCGAGAGGTGGTTACATTCG it was 683; in that of TGGTTAGGGAGAGGGGGATGTGGTTAGGGTGAGGGA, 530; in that of GGGCCCGGGCCAGGAAGTGGTTTTGCAGAGGTGTTT, 4630.
TGCTCAAATGCAGGATGTGGTCTGAGAGTTTCTCCT: the ETS1 binding intensity was 1910.
In the case of AGCTGCAGTTGGGCAGGAAACCACAATGTCGAAGAC it was 2490.
